Experiments:
Test in all cases: PBM binding z-score (relative to random genomic background probes); higher = stronger binding; sequences stand for … in GC…GCGATTGACAGCGTAGAATGAAGG
[1] = system: FXR:RXRa (NR concentration 270 nM, RXRa partner concentration 90 nM)
How it was run: (§1)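 Regression normalization was applied to scanned fluorescence from custom Agilent 4×180K protein-binding microarrays. Before scanning, arrays were incubated 1 h with ligand-free nuclear receptor dimers, and binding was detected with antibodies against each partner (one per run). Binding z-scores use the random background probes as reference.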

[2] = system: LXRa:RXRa (NR concentration 270 nM, RXRa partner concentration 90 nM)
How it was run: as §1

[3] = system: LXRa homodimer (NR concentration 270 nM)
How it was run: as §1

[4] = system: LXRb:RXRa (NR concentration 270 nM, RXRa partner concentration 90 nM)
How it was run: as §1

[5] = system: LXRb homodimer (NR concentration 270 nM)
How it was run: as §1

[6] = system: PPARa:RXRa (NR concentration 270 nM, RXRa partner concentration 90 nM)
How it was run: as §1

[7] = system: PPARg:RXRa (NR concentration 180 nM, RXRa partner concentration 90 nM)
How it was run: as §1

[8] = system: PPARg:RXRa 270nM:90nM, anti-RXR (NR concentration 270 nM, RXRa partner concentration 90 nM)
How it was run: as §1

[9] = system: PPARg:RXRa 30nM:10nM, anti-RXR (NR concentration 30 nM, RXRa partner concentration 10 nM)
How it was run: as §1

[10] = system: PPARg:RXRa 90nM:30nM, anti-RXR (NR concentration 90 nM, RXRa partner concentration 30 nM)
How it was run: as §1

[11] = system: PPARg:RXRa DBDmut IVT, anti-RXR (DBD mutation: RXRa K156A/R161A, NR concentration 270 nM, RXRa partner concentration 90 nM)
How it was run: as §1

[12] = system: PPARg:RXRa IVT, anti-PPARg (NR concentration 270 nM, RXRa partner concentration 90 nM)
How it was run: as §1

[13] = system: PPARg DBDmut:RXRa IVT, anti-PPARg (DBD mutation: PPARg1 K132A/R137A, NR concentration 270 nM, RXRa partner concentration 90 nM)
How it was run: as §1

[14] = system: PPARg DBDmut IVT, anti-PPARg (DBD mutation: PPARg1 K132A/R137A, NR concentration 270 nM)
How it was run: as §1

[15] = system: PPARg homodimer (NR concentration 180 nM)
How it was run: as §1

[16] = system: PXR:RXRa (NR concentration 270 nM, RXRa partner concentration 90 nM)
How it was run: as §1

[17] = system: PXR homodimer (NR concentration 270 nM)
How it was run: as §1

[18] = system: RARa:RXR (NR concentration 270 nM, RXRa partner concentration 90 nM)
How it was run: as §1

[19] = system: RARa homodimer (NR concentration 270 nM)
How it was run: as §1

[20] = system: RARb:RXRa (NR concentration 270 nM, RXRa partner concentration 90 nM)
How it was run: as §1

Sequence	PBM binding z-score [1]	PBM binding z-score [2]	PBM binding z-score [3]	PBM binding z-score [4]	PBM binding z-score [5]	PBM binding z-score [6]	PBM binding z-score [7]	PBM binding z-score [8]	PBM binding z-score [9]	PBM binding z-score [10]	PBM binding z-score [11]	PBM binding z-score [12]	PBM binding z-score [13]	PBM binding z-score [14]	PBM binding z-score [15]	PBM binding z-score [16]	PBM binding z-score [17]	PBM binding z-score [18]	PBM binding z-score [19]	PBM binding z-score [20]
AGAATGAGGTTAAGATCAGGGTAACAGAATACAT	2.5	2.47	0.0614	2.01	-0.068	3.68	2.64	2.66	0.832	1.9	3.19	3.28	1.74	0.532	1.13	1.73	0.602	2.85	0.262	2.08
CGAACTAGGTCAAGGAAAGTGAATCTCCGCACGC	2.69	1.93	-0.152	1.2	-0.225	4.55	7.18	6.18	3.7	5.66	7.89	8.29	1.18	0.515	1.22	0.813	-0.499	1.62	0.0155	3.9
CCAGACAGGTGAAAGGTGACTCAGTCTGGTACGC	1.34	1.27	-0.086	1.33	-0.308	4.15	6.88	6.76	5.26	7.19	2.4	3.47	0.243	-0.992	1.3	1.85	0.0178	2.91	0.796	1.96
TCTATTAGTTGAAGGGCAGCCGACGAGTCCGTTT	0.906	0.864	0.0935	0.623	0.323	0.856	-0.213	1.78	3.64	2.81	2.37	0.427	0.454	1.07	0.963	0.654	0.958	0.447	0.781	1.37
CCTAGTAGGCCAATCTGGGTCACTCAAGGCTTGA	0.701	1.69	-0.399	1.2	-0.38	3.58	3.41	3.08	0.257	2.26	6.2	6.35	0.0197	-0.994	0.502	1.07	-0.356	1.39	-0.858	1.78
CCAGACATGTGAAAGGTAACTCAGTCTGGTACGC	-0.293	-0.0217	0.0919	0.07	0.186	1.02	1.63	2.44	0.62	2.1	0.121	0.275	-0.125	0.223	0.969	0.118	-0.196	0.553	0.138	0.186
CAAACTAGGTCAAAGGTGAAAGTCGAGCCAACCA	6.6	5.02	0.751	4.52	0.619	7.19	13.3	10.7	12.4	13.5	8.83	8.9	5.06	3.41	4.11	4.59	0.25	7.31	1.09	4.41
TCTTGTAGATCAGCAGGTTTAGAAAGCTGGCCAA	-0.241	-0.13	-0.52	0.0239	-0.59	0.117	-0.901	0.915	2.13	1.23	1.21	-0.135	-0.815	-0.0639	-0.866	-0.251	-0.893	-0.334	-0.74	-0.387
GGAAGGAGGGCAAGTTGATAGCAGAGTTTGATGG	1.04	0.798	0.562	1.5	1.47	1.92	1.2	1.53	0.406	0.957	3.75	3.16	0.411	0.837	2.03	1.44	2.2	0.685	1.5	2.54
ATCTCGAGGTAAAAGTTCAGTGAATCCCGAGGAT	1.26	1.85	0.551	1.28	0.304	3.44	5.01	5.51	4.17	5.67	-0.0537	2.11	0.38	0.58	0.813	2.53	0.878	2.6	-0.00487	2.54
CCTCGGAGGACAGAAGGCCAGAGCTGTCCGCTTT	-0.543	-0.556	-1.17	-1.28	-1.6	-1.15	-0.739	-1.08	-1.21	-1.06	-0.668	-1.07	-2.21	-1.68	-0.167	-0.524	-1.34	-0.34	-0.862	0.374
CTCGAAAGGTCGTGCACAGGTGAGTATACCAAAC	5.53	4.43	0.217	4.18	0.385	5.18	3.43	4.58	1.66	3.05	0.853	2.21	0.533	0.411	2.02	3.56	0.388	4.46	0.659	4.07
ATCTCTAGGTACCCAAGTTCAGTGAATGCCGAAC	0.332	1.7	3	0.887	1.08	0.625	0.408	0.456	0.321	0.493	0.72	1.02	0.772	0.793	0.883	1.76	1.62	0.698	0.262	1
CCTACTGGGCCAAGGTCGTTGATCAGTCAAAGCA	0.16	0.0412	-0.352	0.25	-0.992	1.56	1.7	2.33	0.177	1.6	3.4	3.41	-1.53	-1.31	-0.148	0.637	0.241	0.405	-0.549	1.09
CGAACTAGGTCATTGTCAGGACAGTGAATAGTAA	3.91	3.08	0.611	1.99	0.0511	4.67	7.44	6.43	4.07	5.88	8.22	8.47	5.17	6.24	3.98	1.84	0.47	2.49	0.423	3.48
CAAACTAGGTCACAGCGGTCAAAGTCCGTGCGTA	5.25	5.23	5.2	4.06	0.739	5.65	8.85	7.4	5.13	7.02	8.22	8.97	2.1	1.7	2.78	3.32	1.36	3.58	1.2	4.58
TCGAGTAGGTTTGGGGCATTCAGAATGGCGTCGA	-0.5	-0.529	-0.289	0.316	-0.295	0.0771	-0.558	0.475	0.701	0.598	0.667	-0.179	-0.869	-0.587	-0.00492	-0.143	-0.414	-0.156	-0.479	-0.00663
TAGCCTAGGTAATTGGGCCAGTATAGTACGCATC	-0.768	-1.07	-0.581	-0.51	-0.491	0.679	0.785	0.424	-0.205	-0.132	1.83	2.8	0.0704	-0.276	-0.531	-0.502	-0.469	-0.743	-0.501	-0.455
TAGCCTAGGTCATGCGGGCCGGTATAGTGTCGGC	4.25	3.22	0.206	1.43	-0.202	3.19	1.89	2.45	0.149	1.79	1.61	2.8	-0.135	-0.829	1.05	1.04	-0.496	2.14	-0.545	3.61
TCATATAGGTAATCCAGGTGAAAGTCGGCATCTA	1.03	1.21	0.37	0.829	0.397	2.4	1.87	2.9	4.14	3.53	4.8	4.82	1.66	1.21	1.69	0.657	0.114	1.28	0.866	0.724
CCTTACGGGTCACTCCAGGTTATAGCGTCGGAGT	5.26	7.75	1.89	5.52	0.0674	4.65	3.13	3.94	1.17	2.7	2.49	3.79	0.79	-0.822	2.29	5.1	0.516	4.18	0.581	3.74
GATACAGGGTCAGCTAGAGGCCAGAGCATGGAAA	4.96	2.87	-0.62	2.42	-0.712	4.58	3.81	3.58	1.01	2.09	1.04	2.15	0.0195	-0.294	1.76	2.88	-0.095	4.33	-0.0795	4.16
TCTTGTAGATCAAAGTTTAAGAAAGCCGAAGCCT	0.983	1.1	0.0318	0.659	0.169	2.46	4.04	5.01	5.17	5.73	2.31	1.66	0.921	0.574	0.293	0.685	0.403	0.864	0.333	0.69
GCGCCTGGGGCATCAGCAGGTTACCATAACTTAA	-0.344	-0.299	-0.446	0.294	-1.19	0.454	0.0238	-0.488	-0.952	-0.927	-0.452	-0.359	-1.03	-1.67	-0.0775	0.0887	-0.879	0.514	-1.02	0.937
TCGAGTAGGTTAGGGGCATTGAGAATGGCGTCGA	0.089	0.155	-0.182	0.843	-0.13	1.18	0.706	1.97	1.38	1.51	1.85	1.45	-1.19	-0.696	1.3	0.449	0.233	0.211	-0.562	1.03
CCTACTGGGCCACGAAAGGTCAATGATTCAGTGA	3.22	4.61	2.93	3.95	-0.0572	4.44	4.52	4.6	1.66	3.59	5.81	6.07	0.295	-0.781	2.45	4.54	0.206	4.68	0.747	4.09
CCTGCTAGGTCATGGTCAGCAAATCTACAGTATG	3.65	2.33	0.105	1.71	-0.273	3.53	2.37	2.74	0.551	1.8	4.25	3.63	0.173	-0.183	1.03	1.15	-0.302	2.22	0.017	3.7
AGCTCTAGGTAAGACTCAGTTCAGTGAAGAACGC	-0.104	0.132	0.197	-0.188	-0.399	-0.0359	-0.139	0.0762	0.0391	-0.261	2.37	0.56	-0.869	0.622	-0.0493	0.744	0.904	-0.0214	-0.00994	-0.0595
